Results filed as inconclusive are left out. The source made the active and inactive calls. Calls come from the whole dose curve; as a rule, active = well fitted inhibition curve with a large enough effect; inconclusive = small, poorly fitted or top-dose-only effect; inactive = flat fitted curve, though single readings scatter.

The values below come from PubChem BioAssay (NCATS).

What all share (assay): qHTS profiling for inhibitors of Plasmodium falciparum proliferation (AID 504749); note: nearly all actives have a fitted effect of over 60% in size
What all share (details): P. falciparum in erythrocytes, SYBR Green DNA, 72 h; series mostly up to 28.7 µM
For orientation: qHTS replaces the single test concentration by a dilution series.

The test system of one assay is DIV14. Put shortly:
(§1)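 P. falciparum-infected erythrocytes (0.3% parasitemia, 2.5% hematocrit) incubated with compound 72 h at 37 C, 5% CO2. Parasite DNA detected by SYBR Green after lysis, overnight at room temperature; normalised to 0.29 uM artemisinin and DMSO.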

The next assay relates to DIV17. In a few lines:
as §1

The test system of the next assay is DIV30. In a few lines:
as §1

The next assay has as its system Dd2. In a few lines: as §1
The subject of a further assay is ECU. In a few lines:
as §1

Another assay concerns GB4. In a few lines: as §1
The next assay concerns ICS. In a few lines: as §1
For another assay, the system named is JCK. In a few lines: as §1
A further assay has as its system FAB9. In a few lines: as §1
The test system of a further assay is HB3. In a few lines:
as §1
Potency is the fitted concentration of half-maximal effect.

On to `CN1CCC(=C2c3ccccc3Sc3ccccc32)CC1`, for which the Potency was 7.57 µM (active) with DIV14; 12 µM (active) in the assay on DIV17; 9.53 µM (active) in the assay with DIV30; 4.47 µM (active) with Dd2; 7.08 µM (active) in the assay on ECU; 3.38 µM (active) in the assay on GB4. For the same molecule, the Potency with ICS is 5.62 µM (active). For the same molecule, the Potency result in the assay with JCK is “inactive”.

Take `OC(CCN1CCCCC1)(c1ccccc1)c1ccccc1`: the Potency was 4.26 µM (active) in the assay with DIV14; 6.75 µM (active) in the assay on DIV17; 10 µM (active) in the assay on Dd2; 6.75 µM (active) in the assay on GB4; 12.6 µM (active) with ICS. Besides, the Potency entry in the assay on ECU, in the assay on FAB9 and in the assay on HB3 was “inactive” in each case.

With `CC[N+](CC)(CCNC(=O)C(=O)NCC[N+](CC)(CC)Cc1ccccc1Cl)Cc1ccccc1Cl`, the Potency in the assay on DIV14 is 4.26 µM (active); in the assay with DIV17 it was 4.78 µM (active); in the assay with DIV30 it was 6.01 µM (active); in the assay with Dd2, 2.51 µM (active); with FAB9, 1.12 µM (active); in the assay with GB4, 2.39 µM (active). Besides, the results for the Potency in the assay on ICS and with JCK were 1.58 µM (active) and 10 µM (active), respectively.

As for `COc1c(C)c2c(c(O)c1C/C=C(\C)CCC(=O)O)C(=O)OC2`, the Potency was 6.42 µM (active) in the assay with DIV14; 6.42 µM (active) in the assay with DIV17; 5.1 µM (active) in the assay on DIV30; 3.55 µM (active) in the assay on Dd2; 5.01 µM (active) with ECU; 5.1 µM (active) with GB4. Further, the Potency with ICS is 3.55 µM (active).

Consider `CCCCCCCCCCCCCCCC[N+](C)(C)CCN(Cc1ccc(OC)cc1)c1ncccn1`, for which the Potency in the assay on DIV14 was 7.21 µM (active); in the assay on ECU, 1.12 µM (active). Further, the Potency result in the assay on DIV30, in the assay with FAB9, in the assay with HB3 and with JCK was “inactive” in each case.

Take `CN1C2CCC1CC(OC(=O)c1c[nH]c3ccccc13)C2` (configuration not stated): the Potency entry in the assay on DIV17, with DIV30, in the assay with Dd2, with ECU, in the assay on FAB9 and with GB4 was “inactive” throughout. Besides, the Potency entry with HB3, with ICS and with JCK was “inactive” throughout.

As for `CC(C)COC(=O)c1ccc(N)cc1`, the Potency entry with DIV17, in the assay on DIV30, with Dd2, in the assay with ECU, in the assay on FAB9 and in the assay on GB4 was “inactive” in each case. The Potency result in the assay on HB3 and in the assay with ICS was “inactive” in each case.

Take `CNCCC(Oc1ccccc1C)c1ccccc1` (configuration not stated): the Potency in the assay on DIV14 was 6.01 µM (active); with DIV17, 6.75 µM (active); in the assay on Dd2, 7.08 µM (active). In addition, the Potency result in the assay on ECU, with FAB9, in the assay with GB4, in the assay with HB3 and in the assay with JCK was “inactive” throughout.

On to `C[C@@H]1C[C@H]2[C@@H]3CCC4=CC(=O)C=C[C@]4(C)[C@@]3(F)[C@@H](O)C[C@]2(C)[C@H]1C(=O)CO`, for which the Potency with DIV14 was 13.5 µM (active). Also, the Potency entry with Dd2, with ECU, in the assay with FAB9 and with JCK was “inactive” in each case.

In the case of `CN(C)C(=S)SC(=S)N(C)C`, the Potency with DIV14 was 13.5 µM (active); in the assay on DIV30 it was 12 µM (active); in the assay with Dd2 it was 7.08 µM (active); in the assay with ECU, 1.12 µM (active); with GB4, 13.5 µM (active); in the assay on HB3, 5.01 µM (active). Also, the Potency in the assay with ICS is 5.01 µM (active).

For the molecule `CCN(CC)CCOc1ccc(C(O)(Cc2ccc(Cl)cc2)c2ccc(C)cc2)cc1` (configuration not stated), the Potency with DIV14 is 9.53 µM (active); with DIV17, 15.1 µM (active); in the assay with Dd2, 10 µM (active); with GB4, 13.5 µM (active); with ICS, 8.91 µM (active). In addition, the Potency entry in the assay on FAB9 was “inactive”.

On to `Oc1c(I)cc(I)c2cccnc12`, for which the Potency entry in the assay on DIV14, in the assay with ECU, in the assay on FAB9 and in the assay on JCK was “inactive” throughout.

Regarding `Nc1ccc(C(=O)Nc2ccccc2N)cc1`, the Potency entry in the assay on DIV14, in the assay with DIV17, with Dd2, with ECU, in the assay with FAB9 and in the assay on GB4 was “inactive” in each case. For the same molecule, the Potency result in the assay on HB3, with ICS and in the assay on JCK was “inactive” in each case.

Turning to `Cc1cc(O)c(C(C)C)cc1Cl`, the Potency result in the assay on DIV14, with DIV30, in the assay on Dd2, with ECU, with FAB9 and in the assay with JCK was “inactive” in each case. The Potency in the assay on ICS was 10 µM (active).

As for `CC1=C(C(=O)OC(C)C)C(c2cccc([N+](=O)[O-])c2)C(C(=O)OC2CN(C(c3ccccc3)c3ccccc3)C2)=C(N)N1` (configuration not stated), the Potency in the assay with DIV14 was 7.57 µM (active); in the assay with DIV17, 9.53 µM (active); in the assay on Dd2, 11.2 µM (active); with ECU, 7.08 µM (active); in the assay on GB4, 6.01 µM (active); in the assay on HB3, 11.2 µM (active). The Potency in the assay on ICS was 4.47 µM (active).

Regarding `CC(=O)N/N=C/c1ccc([N+](=O)[O-])o1`, the Potency result in the assay on DIV14 and in the assay on DIV30 was “inactive” each time. The Potency in the assay with Dd2 is 12.6 µM (active); in the assay with ICS, 5.62 µM (active).

Regarding `CCCCc1nc(Cl)c(CO)n1Cc1ccc(-c2ccccc2-c2nn[nH]n2)cc1`, the Potency with DIV14 was 8.49 µM (active); in the assay with ICS it was 7.94 µM (active). Also, the Potency result with FAB9 and in the assay with JCK was “inactive” each time.

`Cc1ccc(C(=O)C(C)CN2CCCCC2)cc1` (configuration not stated): the Potency result with DIV14, in the assay with Dd2, with FAB9 and with JCK was “inactive” each time. The results for the Potency in the assay with GB4 and in the assay on ICS were 13.5 µM (active) and 3.98 µM (active), respectively.

In the case of `c1ccc(OCc2ccc(CCCN3CCOCC3)cc2)cc1`, the Potency with DIV14 was 8.49 µM (active); with DIV17, 6.75 µM (active). In addition, the Potency result in the assay on FAB9, with HB3 and in the assay on JCK was “inactive” throughout.

Turning to `CCCOC(C(=O)OC1CCN(C)CC1)(c1ccccc1)c1ccccc1`, the Potency in the assay on DIV14 is 7.57 µM (active); with DIV17, 7.57 µM (active); with Dd2, 12.6 µM (active); with ECU, 10 µM (active); in the assay on ICS, 7.94 µM (active). Besides, the Potency result in the assay on FAB9 is “inactive”.
